Measurements taken from PubChem BioAssay (NCATS).
Unmarked numbers belong to inactive results. Results filed as inconclusive are left out. Calls of active or inactive are those of the source. Unless noted, the call rests on the fitted dose curve; in most records, active means well fitted curve in the direction sought with a large enough effect; inconclusive means small, poorly fitted or top-dose-only effect, or another doubt; inactive means no such curve, though single readings can be large; an effect the other way counts as inactive or inconclusive.

Key:
[1] = biological target: Lysosomal acid glucosylceramidase (Homo sapiens) (UniProt P04062); test: Glucocerebrosidase-p2 (AID 348; in the data active means potency below about 10 µM; further: potency means the concentration at half of the fitted maximal effect); conditions: purified GBA, blue fluorogenic substrate, 40 min
Sequence of Lysosomal acid glucosylceramidase (Homo sapiens) (P04062 whole entry, looked up): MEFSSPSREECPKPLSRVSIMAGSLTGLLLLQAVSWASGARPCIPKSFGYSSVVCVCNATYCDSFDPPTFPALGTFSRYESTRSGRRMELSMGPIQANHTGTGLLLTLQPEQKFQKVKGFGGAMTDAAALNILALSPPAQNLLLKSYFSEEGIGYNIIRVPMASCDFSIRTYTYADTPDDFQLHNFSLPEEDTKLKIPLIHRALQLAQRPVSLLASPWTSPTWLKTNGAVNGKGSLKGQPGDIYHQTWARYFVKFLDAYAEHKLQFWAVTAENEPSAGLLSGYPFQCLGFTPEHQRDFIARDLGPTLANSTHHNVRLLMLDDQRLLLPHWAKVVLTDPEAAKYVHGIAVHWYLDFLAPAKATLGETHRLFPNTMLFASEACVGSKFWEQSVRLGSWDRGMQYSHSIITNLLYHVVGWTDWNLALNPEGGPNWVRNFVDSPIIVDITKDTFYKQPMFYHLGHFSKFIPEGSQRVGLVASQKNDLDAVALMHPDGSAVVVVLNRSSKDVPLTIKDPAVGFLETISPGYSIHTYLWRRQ
Summary of the method: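 Normal human glucocerebrosidase (0.2 nM) with blue fluorogenic substrate (80 uM final) in citrate/phosphate pH 5.9 with 10mM sodium taurocholate, 0.01% tween-20; 40 min RT, NaOH/glycine stop; fluorescence Ex 365/Em 440; AC50 from a titration from 0.6 nM upwards.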

[2] = biological target: Cytochrome P450 1A2 (Homo sapiens) (UniProt P05177); test: p450-cyp1a2 (AID 410; calls by dose curve; further: potency means the concentration at half of the fitted maximal effect;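 on activity change, negative = inhibition: -100% = full effect of reference inhibitor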); conditions: recombinant CYP1A2, luciferin-ME demethylation, luminescence; series mostly up to 57 µM
Sequence of Cytochrome P450 1A2 (Homo sapiens) (P05177 whole entry, looked up): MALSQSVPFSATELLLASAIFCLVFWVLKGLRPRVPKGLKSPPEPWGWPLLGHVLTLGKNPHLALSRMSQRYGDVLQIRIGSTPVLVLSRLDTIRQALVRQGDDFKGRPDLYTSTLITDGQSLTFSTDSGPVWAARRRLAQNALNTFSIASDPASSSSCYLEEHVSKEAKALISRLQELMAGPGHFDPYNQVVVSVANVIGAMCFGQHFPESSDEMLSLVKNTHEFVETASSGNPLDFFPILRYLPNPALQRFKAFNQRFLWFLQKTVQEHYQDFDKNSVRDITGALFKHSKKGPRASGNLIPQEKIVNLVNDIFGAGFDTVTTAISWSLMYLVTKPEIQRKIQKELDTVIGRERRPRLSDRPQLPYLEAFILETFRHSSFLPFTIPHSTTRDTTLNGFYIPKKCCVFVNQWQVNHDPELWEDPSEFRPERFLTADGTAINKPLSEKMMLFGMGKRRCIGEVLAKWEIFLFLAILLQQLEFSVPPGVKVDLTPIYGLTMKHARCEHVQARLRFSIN
Summary of the method: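 Luminescent demethylation readout: Luciferin-ME (100uM, equal to Km) turned over by 20nM CYP1A2 for 60 min at room temperature after NADPH regeneration addition, following 10 min compound preincubation. Normalization used 57 uM furafylline as full inhibition.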

[3] = Stat Signaling Pathway (AID 446; active means well fitted curve in either direction with a large enough effect, not every such curve was filed as active;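 further: ME-180 cervical cancer cells given 40 pM IL-6 alongside compound; SIE-controlled beta-lactamase reporter measured as 460/530 nm FRET emission ratio; on the % scale 0 is the no-effect control and ±100 the full control effect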); conditions: ME-180 SIE beta-lactamase reporter, IL-6 stimulated, 5 h; at 7.69 µM (top of the series) unless noted
Summary of the method: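 FRET read-out (405 nm excitation, 460/530 nm emission) of a beta-lactamase reporter under a STAT-inducible element in ME-180 cervical carcinoma cells. Cells with compound receive 40 pM IL-6 for 5 h. Values are normalised to AC90 stimulation and AC90 JAK-inhibitor controls.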

[4] = biological target: Glucocorticoid receptor (Homo sapiens) (UniProt P04150); test: GR-EFC Redistribution (AID 451; calls by dose curve; further: potency means the concentration at half of the fitted maximal effect); conditions: CHO-K1 GR-EFC translocation, beta-gal luminescence, 2 h
Sequence of Glucocorticoid receptor (Homo sapiens) (P04150 whole entry, looked up, the tested form may be a part): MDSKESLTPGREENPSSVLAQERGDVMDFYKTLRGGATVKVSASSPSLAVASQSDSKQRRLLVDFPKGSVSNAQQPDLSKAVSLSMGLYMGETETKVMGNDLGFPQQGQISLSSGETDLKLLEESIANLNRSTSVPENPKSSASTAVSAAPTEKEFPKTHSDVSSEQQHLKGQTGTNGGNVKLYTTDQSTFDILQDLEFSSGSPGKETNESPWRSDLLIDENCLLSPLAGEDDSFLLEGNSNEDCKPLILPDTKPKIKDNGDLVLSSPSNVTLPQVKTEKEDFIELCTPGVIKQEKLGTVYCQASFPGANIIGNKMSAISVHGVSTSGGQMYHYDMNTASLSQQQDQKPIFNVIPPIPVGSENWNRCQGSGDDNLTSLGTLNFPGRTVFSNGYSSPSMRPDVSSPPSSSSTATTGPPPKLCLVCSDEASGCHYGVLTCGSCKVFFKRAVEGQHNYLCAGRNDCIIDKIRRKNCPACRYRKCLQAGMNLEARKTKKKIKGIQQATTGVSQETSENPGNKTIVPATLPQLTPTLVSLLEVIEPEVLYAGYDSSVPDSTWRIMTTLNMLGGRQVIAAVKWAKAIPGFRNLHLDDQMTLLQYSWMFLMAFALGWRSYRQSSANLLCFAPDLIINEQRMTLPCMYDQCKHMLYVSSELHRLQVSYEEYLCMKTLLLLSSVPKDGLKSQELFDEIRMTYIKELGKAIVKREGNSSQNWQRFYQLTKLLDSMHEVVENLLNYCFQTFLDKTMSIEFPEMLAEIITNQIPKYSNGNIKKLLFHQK
Summary of the method: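 CHO-K1 cells stably expressing nuclear-localized β-gal enzyme acceptor and GR fused C-terminally to the enzyme donor fragment; ligand-driven nuclear translocation restores β-gal by complementation. Compounds titrated up to 46 uM final, 2 h at 37 °C; luminescence read.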

[5] = biological target: Mitogen-activated protein kinase 10 (Mus musculus) (UniProt Q61831); test: JNK3 AlphaScreen Assay (AID 530; active means well fitted curve in either direction with a large enough effect, not every such curve was filed as active;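 further: kinase came from lysate of stimulated human HepG2 cells; signal reports phosphorylation of biotinylated GST-cJun 1-79 at Ser73 with 10 µM ATP; on the % scale 0 is the no-effect control and ±100 the full control effect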); conditions: JNK3 lysate, c-Jun phosphorylation; series mostly up to 57.1 µM
Summary of the method: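 Phosphorylation of biotinylated GST-cJun(1-79) at Ser73 is measured by AlphaScreen proximity luminescence. Enzyme is JNK3 in HepG2 lysates activated with interleukin-1beta and tumor necrosis factor alpha; ATP is 10 uM final.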

[6] = biological target: 3',5'-cyclic-AMP phosphodiesterase 4B (Homo sapiens) (UniProt Q07343); test: qHTS Assay for Inhibitors of PDE-IV (AID 607; active means well fitted activation curve with a large enough effect in the main read-out, with a control signal flat, not every such curve was filed as active; further: % of control where 0% means no effect); conditions: HEK293 ACTOne CNG channel cells, membrane potential fluorescence; series mostly up to 22.9 µM
Sequence of 3',5'-cyclic-AMP phosphodiesterase 4B (Homo sapiens) (Q07343 whole entry, looked up): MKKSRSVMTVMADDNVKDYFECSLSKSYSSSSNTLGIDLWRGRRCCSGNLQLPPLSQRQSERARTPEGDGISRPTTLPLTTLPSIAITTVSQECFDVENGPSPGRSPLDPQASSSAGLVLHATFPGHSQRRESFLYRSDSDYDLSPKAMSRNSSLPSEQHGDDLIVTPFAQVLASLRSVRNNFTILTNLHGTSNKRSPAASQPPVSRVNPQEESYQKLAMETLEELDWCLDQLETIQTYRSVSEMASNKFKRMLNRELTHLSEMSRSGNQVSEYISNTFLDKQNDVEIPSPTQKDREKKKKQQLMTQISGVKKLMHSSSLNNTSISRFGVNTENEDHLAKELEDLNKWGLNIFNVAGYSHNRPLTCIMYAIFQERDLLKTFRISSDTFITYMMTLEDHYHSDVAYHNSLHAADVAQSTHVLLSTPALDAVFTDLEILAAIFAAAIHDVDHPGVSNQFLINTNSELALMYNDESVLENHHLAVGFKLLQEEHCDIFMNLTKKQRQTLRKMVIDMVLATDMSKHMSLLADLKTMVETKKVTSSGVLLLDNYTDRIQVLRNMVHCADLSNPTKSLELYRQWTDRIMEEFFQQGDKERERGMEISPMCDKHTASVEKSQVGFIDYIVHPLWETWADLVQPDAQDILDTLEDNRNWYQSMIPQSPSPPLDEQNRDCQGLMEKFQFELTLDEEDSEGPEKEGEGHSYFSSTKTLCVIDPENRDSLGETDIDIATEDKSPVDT
Summary of the method: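 Cell-based read-out of cAMP via a modified cyclic nucleotide-gated channel and membrane potential dye (535/590 nm) in HEK293 cells expressing PDE4 endogenously. Compounds tested up to 22.9 uM final; 100 uM RO 20-1724 reference.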

[7] = biological target: Cytochrome P450 3A4 (Homo sapiens) (UniProt P08684); test: qHTS Assay for Inhibitors and Substrates of Cytochrome P450 3A4 (AID 884); conditions: recombinant CYP3A4, Luciferin-PPXE luminescence; series mostly up to 57.1 µM; further: nearly all actives have a fitted effect of over 50% in size; further: potency means the concentration at half of the fitted maximal effect
Sequence of Cytochrome P450 3A4 (Homo sapiens) (P08684 whole entry, looked up): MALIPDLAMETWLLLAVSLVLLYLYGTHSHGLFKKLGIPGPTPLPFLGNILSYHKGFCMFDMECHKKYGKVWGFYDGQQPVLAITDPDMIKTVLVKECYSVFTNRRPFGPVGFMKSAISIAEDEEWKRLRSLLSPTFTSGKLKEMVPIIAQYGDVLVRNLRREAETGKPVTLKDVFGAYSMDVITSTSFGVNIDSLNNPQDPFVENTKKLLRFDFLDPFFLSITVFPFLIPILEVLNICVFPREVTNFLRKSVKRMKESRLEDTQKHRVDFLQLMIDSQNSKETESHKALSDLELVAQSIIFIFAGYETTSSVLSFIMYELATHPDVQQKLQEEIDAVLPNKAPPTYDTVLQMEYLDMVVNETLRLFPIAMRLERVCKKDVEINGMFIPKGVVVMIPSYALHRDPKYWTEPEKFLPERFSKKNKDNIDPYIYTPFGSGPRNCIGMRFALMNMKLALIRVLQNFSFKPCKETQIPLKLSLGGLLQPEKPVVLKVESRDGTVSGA
Summary of the method: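 Luminescent readout of luciferin produced by CYP3A4 (20 nM) dealkylation of Luciferin-PPXE, 25 uM (its KM). NADPH-driven reaction ran 60 min at RT after 10 min compound preincubation; data scaled to 57 uM ketoconazole as 100% inhibition.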

[8] = Primary qHTS for small molecule stabilizers of the endoplasmic reticulum resident proteome: Secreted ER Calcium Modulated Protein (SERCaMP) assay (AID 1508630); conditions: SH-SY5Y GLuc-SERCaMP (Gaussia luciferase released on ER calcium loss) secretion, thapsigargin, luminescence; series mostly up to 38.4 µM; further: on the % scale 0 is the no-effect control and ±100 the full control effect
Summary of the method: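 The SH-SY5Y reporter protocol was run at 3 concentrations up to 38.3 uM (primary) or 11 concentrations (follow-up): 16 h compound, 100 nM thapsigargin for 4 h, then extracellular luciferase luminescence.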

[9] = NFAT Signaling Pathway (AID 444; active means well fitted curve in either direction with a large enough effect, not every such curve was filed as active;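 further: carbachol stimulus at about its EC50 of 1 µM final; on the % scale 0 is the no-effect control and ±100 the full control effect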); conditions: Jurkat NFAT-bla M1, carbachol, beta-lactamase ratio, 5 h; at 7.69 µM (top of the series) unless noted
Summary of the method: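 Jurkat cells carrying an NFAT-driven β-lactamase reporter and co-transfected muscarinic M1 receptor were treated with compound plus carbachol (1 uM final, an EC50 level) for 5 h at 37 °C. CCF4 loading followed for 1 h at RT; 460/530 nm ratio gave %activity.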

[10] = biological target: Glucocorticoid receptor (Homo sapiens) (UniProt P04150); test: GR-GFP Redistribution (AID 450;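 active means compounds whose dose series gives a full or clear partial fitted curve of increased nuclear translocation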; further: potency means the concentration at half of the fitted maximal effect); conditions: U2OS GR-GFP nuclear translocation, laser cytometry, 2 h
[11] = biological target: Cytochrome P450 3A4 (Homo sapiens) (UniProt P08684); test: qHTS Assay for Activators of Cytochrome P450 3A4 (AID 885); conditions: recombinant CYP3A4, Luciferin-PPXE luminescence, 60 min; series mostly up to 57.1 µM; further: nearly all actives have a fitted effect of over 65% in size; further: potency means the concentration at half of the fitted maximal effect
Summary of the method: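 Luminescent readout of luciferin formed from 25 uM Luciferin-PPXE (KM level) by 20 nM CYP3A4 in 200 mM KPO4, with 60 min NADPH-driven reaction at room temperature after 10 min compound exposure. Ketoconazole (57 uM) defined 100% inhibition.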

[12] = biological target: Cytochrome P450 2C19 (Homo sapiens) (UniProt P33261); test: qHTS Assay for Inhibitors and Substrates of Cytochrome P450 2C19 (AID 899); conditions: recombinant CYP2C19, luciferin-H EGE luminescence; series mostly up to 57.1 µM; further: potency means the concentration at half of the fitted maximal effect; nearly all actives have a fitted effect of over 60% in size
Sequence of Cytochrome P450 2C19 (Homo sapiens) (P33261 whole entry, looked up): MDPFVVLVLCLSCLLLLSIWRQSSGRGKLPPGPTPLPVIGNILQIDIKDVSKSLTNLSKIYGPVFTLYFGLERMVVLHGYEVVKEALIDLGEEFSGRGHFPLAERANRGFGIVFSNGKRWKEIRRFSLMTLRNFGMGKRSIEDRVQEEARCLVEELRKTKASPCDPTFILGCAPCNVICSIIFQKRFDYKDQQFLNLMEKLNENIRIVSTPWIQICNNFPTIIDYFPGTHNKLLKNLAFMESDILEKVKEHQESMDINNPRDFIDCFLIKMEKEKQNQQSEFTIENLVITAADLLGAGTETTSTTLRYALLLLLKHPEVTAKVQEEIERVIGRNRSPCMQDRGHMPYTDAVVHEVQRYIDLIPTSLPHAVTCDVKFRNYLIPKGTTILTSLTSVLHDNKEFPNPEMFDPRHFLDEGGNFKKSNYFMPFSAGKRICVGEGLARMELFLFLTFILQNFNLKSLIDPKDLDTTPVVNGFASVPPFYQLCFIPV
Summary of the method: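 Human CYP2C19 (5nM) with Luciferin-H EGE at 10uM (its KM) in 50mM KPO4 was preincubated with compound for 10 min at 37C. NADPH regeneration started a 60 min 37C reaction. Luciferin was read by luminescence, normalized to 57uM ketoconazole.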

[13] = qHTS Assay for Identification of Small Molecule Agonists for Hypoxia Response Element Signaling Pathway (AID 914; active means well fitted activation curve with a large enough effect in the signal ratio, with a control signal flat, not every such curve was filed as active; the % refers to the signal ratio; further: potency means the concentration at half of the fitted maximal effect); conditions: ME-180 (cervical carcinoma) HRE-bla reporter, beta-lactamase ratio, CoCl2, 17 h; activation: hits give high values
Summary of the method: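 qHTS titration; ME-180 HRE-bla cells; EC50 CoCl2 co-treatment, 17 h at 37 degrees Celsius; CCF4 dye, ex 405nm, em 460nm and 530nm; %Activity from ratio; AC50.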

[14] = biological target: Cytochrome P450 2C9 (Homo sapiens) (UniProt P11712); test: qHTS Assay for Inhibitors and Substrates of Cytochrome P450 2C9 (AID 883); conditions: recombinant CYP2C9, luciferin-H luminescence, 60 min; series mostly up to 57.1 µM; further: on the % scale 0 is the no-effect control and ±100 the full control effect; nearly all actives have a fitted effect of over 60% in size
Sequence of Cytochrome P450 2C9 (Homo sapiens) (P11712 whole entry, looked up): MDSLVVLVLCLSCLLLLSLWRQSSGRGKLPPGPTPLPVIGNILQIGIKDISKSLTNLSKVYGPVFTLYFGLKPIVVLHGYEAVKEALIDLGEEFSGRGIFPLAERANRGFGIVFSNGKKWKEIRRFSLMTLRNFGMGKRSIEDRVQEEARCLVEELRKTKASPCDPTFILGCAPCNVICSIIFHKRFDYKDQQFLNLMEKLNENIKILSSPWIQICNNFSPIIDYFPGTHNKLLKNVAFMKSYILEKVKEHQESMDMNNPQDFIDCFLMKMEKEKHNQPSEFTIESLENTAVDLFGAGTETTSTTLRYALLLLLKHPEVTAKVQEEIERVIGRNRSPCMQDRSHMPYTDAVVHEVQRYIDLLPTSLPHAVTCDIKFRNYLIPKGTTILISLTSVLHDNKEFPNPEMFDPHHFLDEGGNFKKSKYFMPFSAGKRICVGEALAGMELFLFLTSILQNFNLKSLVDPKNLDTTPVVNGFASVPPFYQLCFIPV
Summary of the method: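 Human CYP2C9 (10nM) hydroxylated Luciferin-H (100uM, at its KM) to luciferin in 25mM KPO4. Compound was preincubated 10 min at 37C, then NADPH regeneration started a 60 min reaction at 37C. Luminescence was read after detection reagent, normalized to 57uM sulphaphenazole.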

[15] = Confirmation and Secondary Assay for Modulators of Hemoglobin Beta Chain Splicing at IVS2 654 locus (AID 910); conditions: HeLa EGFP-654 splicing reporter, GFP fluorescence, 48 h; series mostly up to 38.3 µM;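 further: per-well total GFP intensity by laser scanning cytometry after 2-day treatment; % of control where 0% means no effect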
Summary of the method: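 HeLa cells stably carrying EGFP interrupted by mutant beta-globin IVS2-654 intron (CMV-driven) were treated with compound for 2 days at 37C; corrected splicing was scored as total peak GFP intensity per well (488 nm excitation, 500-520 nm emission).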

[16] = Confirmation and Secondary Assay for Modulators of Hemoglobin Beta Chain Splicing at IVS2 705 locus (AID 930); conditions: HeLa EGFP-705 splicing reporter, GFP fluorescence, 48 h; series mostly up to 38.3 µM;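 further: HeLa cells stably expressing the EGFP-705 splicing reporter; GFP fluorescence per well restored by corrected splicing of the IVS2-705 intron in EGFP; % of control where 0% means no effect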
Summary of the method: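 Secondary splice-site specificity test uses HeLa expressing CMV-driven EGFP interrupted by IVS2-705; cells were treated 2 days at 37C with 500 nM antisense PNA as positive control.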

[17] = biological target: Ubiquitin carboxyl-terminal hydrolase 1 (Homo sapiens) (UniProt O94782); test: Inhibitors of USP1/UAF1: Pilot qHTS (AID 504865); conditions: purified USP1/UAF1, Ub-rhodamine cleavage fluorescence; series mostly up to 54.9 µM;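 further: rhodamine fluorescence freed from ubiquitin-rhodamine substrate followed over time; top concentration of the series differs between compounds; on the % scale 0 is the no-effect control and ±100 the full control effect; nearly all actives have a fitted effect of over 35% in size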
Sequence of Ubiquitin carboxyl-terminal hydrolase 1 (Homo sapiens) (O94782 whole entry, looked up): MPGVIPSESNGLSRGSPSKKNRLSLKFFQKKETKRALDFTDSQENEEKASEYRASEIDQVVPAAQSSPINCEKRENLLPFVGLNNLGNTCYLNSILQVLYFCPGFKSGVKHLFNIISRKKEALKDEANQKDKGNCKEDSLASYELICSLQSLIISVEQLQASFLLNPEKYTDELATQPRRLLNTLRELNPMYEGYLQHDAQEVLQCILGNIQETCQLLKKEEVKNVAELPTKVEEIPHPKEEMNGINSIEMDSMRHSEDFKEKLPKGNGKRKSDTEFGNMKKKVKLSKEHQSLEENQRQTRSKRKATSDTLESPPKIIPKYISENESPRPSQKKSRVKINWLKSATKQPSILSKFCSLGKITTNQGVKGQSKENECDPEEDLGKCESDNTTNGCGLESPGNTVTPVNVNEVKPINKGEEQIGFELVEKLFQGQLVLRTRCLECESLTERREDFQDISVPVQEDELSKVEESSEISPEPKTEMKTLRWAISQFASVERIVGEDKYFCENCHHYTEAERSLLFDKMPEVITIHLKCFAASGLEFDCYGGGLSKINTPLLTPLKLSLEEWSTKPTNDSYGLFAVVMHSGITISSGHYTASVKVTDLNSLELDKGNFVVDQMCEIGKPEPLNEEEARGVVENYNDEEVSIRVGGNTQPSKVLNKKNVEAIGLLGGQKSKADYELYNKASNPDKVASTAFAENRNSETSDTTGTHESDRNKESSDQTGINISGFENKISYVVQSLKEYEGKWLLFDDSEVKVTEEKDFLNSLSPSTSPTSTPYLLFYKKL
Summary of the method: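 In 50mM HEPES pH 7.8 containing 0.5mM EDTA, 1mM TCEP, 0.1 mg/ml BSA and 0.01% Tween-20, 1nM USP1/UAF1 is exposed to compound for 15 min, then Ub-Rho (150nM final) is added and fluorescence is read over time.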

Structure (SMILES)	Potency [1]	Potency [2]	activity, negative = inhibition [3]	Potency [4]	Potency [5]	Potency [6]	Potency [7]	outcome [8]	activity change, negative = inhibition [9]	Potency [10]	Potency [11]	Potency [12]	Potency [13]	activity change, negative = inhibition [14]	Potency [15]	outcome [16]	Potency [17]
O=C(Oc1ccccc1)N1CCC2(CC1)CCN(c1cccc(-c3ccccc3)c1)CC2	> 11.4 µM	12.6 µM (active)	-5.12%	> 46 µM	inactive	inactive	inactive	inactive									
Cn1c(=O)cnc2cnc(Nc3ccccc3)nc21	> 11.4 µM	2 µM (active)	-16.6%	> 46 µM				inactive	-6.55%	> 9.22 µM	inactive						
CCNc1ncc2ncc(=O)n(CCc3ccccc3)c2n1	> 11.4 µM	1 µM (active)	-25.4%	> 46 µM	inactive	inactive		inactive	9.34%	> 9.22 µM	inactive	0.631 µM (active)					
COc1ccc(-n2c(=O)c(-c3cc(F)cc(F)c3)nc3cnc(N4CCNCC4)nc32)cc1	> 11.4 µM	12.6 µM (active)		> 46 µM	inactive	inactive		inactive			inactive		3.16 µM (active)				
COc1ccc(CNc2nc(-c3ccccc3CN(C)C)nc3ccccc23)c(OC)c1	> 11.4 µM	10 µM (active)	-17.2%	> 46 µM	inactive		7.94 µM (active)	inactive	-28%	> 46 µM	inactive			25.6% [at 2.29 µM]	inactive	inactive	inactive
O=C(c1cccc(F)c1)N1CCC2(CCCN(Cc3nccs3)C2)CC1	> 11.4 µM	inactive	5.18%	> 46 µM	inactive	inactive		inactive			inactive						
Cn1c(=O)c(-c2ccc(Cl)cc2)nc2cnc(Oc3ccccc3)nc21	> 11.4 µM	0.2 µM (active)	2.85%	> 46 µM		inactive	inactive	inactive		> 9.22 µM	20 µM (active)						
Cn1c(=O)c(-c2ccccc2)nc2cnc(Oc3ccccc3)nc21	> 11.4 µM	2 µM (active)	-0.677%	> 46 µM	inactive	inactive		inactive	7.65%	> 9.22 µM							
